Assay results from PubChem BioAssay (NCATS).
“And” between values parts separate entries of the source, which are not always exact repeats. Equal values may be shown once. Inconclusive results are not listed. Where a structure was tested more than once in an assay, its records may differ in their call. The source made the active and inactive calls. Unless noted, the call rests on the fitted dose curve; in most records, active means well fitted curve in the direction sought with a large enough effect; inconclusive means small, poorly fitted or top-dose-only effect, or another doubt; inactive means no such curve, though single readings can be large; an effect the other way counts as inactive or inconclusive. Non-standard residues stand in square brackets, D forms with d. Residues, ends and D or L forms follow the SMILES beside them. Peptide text beside a SMILES is read from it. *: point of attachment. Sta = CC(C)C[C@H](N)[C@@H](O)CC(=O)O; Isovaleryl = CC(C)CC(=O)*

Columns and labels:
[1] = qHTS to identify inhibitors of the type 1 interferon - major histocompatibility complex class I in skeletal muscle: primary screen against the NCATS Mechanism Interrogation Plate v5.0 (MIPE) Libary (AID 1347411); further: nearly all actives have a fitted effect of over 65% in size; further: potency means the concentration at half of the fitted maximal effect
Method in brief: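 IFN-beta-driven (4 ng/ml) HLA-B-HiBit expression in CRISPR-tagged C25cl48 myoblasts; compounds 11-pt, 1:3, max 46 uM, 24 hr exposure; lytic NanoLuc complementation luminescence.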

[2] = biological target: Protein phosphatase 1D (Homo sapiens) (UniProt O15297); assay: RapidFire Mass Spectrometry qHTS Assay for Modulators of WT P53-Induced Phosphatase 1 (WIP1) (AID 1347424);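 further: amount of dephosphorylated VEPPL-S-QETFS peptide product formed by WIP1; series mostly up to about 63 µM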
Method in brief: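 RapidFire mass spectrometry measured dephosphorylated peptide after 5 min room-temperature reaction of 2 uM VEPPL-pS-QETFS with 10 nM WIP1 (50 mM Tris-HCl pH 7.5, 30 mM MgCl2, 0.1 mM EGTA, BSA), following 1 hr compound preincubation; 1 uM isotope-labelled product standard.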

[3] = biological target: Protein phosphatase 1D (Homo sapiens) (UniProt O15297); assay: Rhodamine-PBP qHTS Assay for Modulators of WT P53-Induced Phosphatase 1 (WIP1) (AID 1347425)
Method in brief: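 WIP1 (5 nM final) was preincubated with compound for 1 hour at room temperature. It then dephosphorylated 10 uM VEPPL-pS-QETFS peptide in Tris-HCl pH 7.5 with 30 mM MgCl2. Released Pi was detected by 10 uM Rh-PBP fluorescence (ex 525/em 598 nm) read at 1-min intervals for 11 min, as delta f1 - f0.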

[4] = Primary qHTS for inhibitors of La Crosse Virus (LACV) - induced cell death in SH-SY5Y cells (AID 1508616);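 further: top concentration of the series differs between compounds; higher means more rescue of cells from virus-induced death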
Method in brief: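 Screening measures cell viability in LACV-infected SH-SY5Y cultures. Compound was added before virus (0.01 MOI), and ATP was detected by luminescence 6 days later.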

[5] = biological target: Calcium and integrin-binding protein 1 (Homo sapiens) (UniProt Q99828); assay: Primary qHTS for Identification of Calcium Integrin Binding Protein 1 (CIB1) Competitor (AID 1508620); further: potency means the concentration at half of the fitted maximal effect
Method in brief: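 CIB1-GST (1 uM final) and compound incubated 15 min at room temperature before adding FITC-alphaIIb peptide tracer (100 nM final). Competition for binding read by fluorescence polarization (ex 480, em 540) after another 15 min at room temperature.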

[6] = Primary qHTS for small molecule stabilizers of the endoplasmic reticulum resident proteome: Secreted ER Calcium Modulated Protein (SERCaMP) assay (AID 1508630)
Method in brief: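 The SH-SY5Y reporter protocol was run at 3 concentrations up to 38.3 uM (primary) or 11 concentrations (follow-up): 16 h compound, 100 nM thapsigargin for 4 h, then extracellular luciferase luminescence.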

[7] = biological target: Cytochrome P450 2D6 (Homo sapiens) (UniProt P10635); assay: Cytochrome P450 family 2 subfamily D member 6 (CYP2D6) small molecule antagonists: luciferase biochemical (cell-free) qHTS assay (AID 1645840; active means well fitted curve in the direction sought with a large enough effect in the repeat runs; an effect the other way counts as inactive or inconclusive; further: nearly all actives have a fitted effect of over 55% in size; further: potency means the concentration at half of the fitted maximal effect)
Method in brief: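 P450-Glo CYP2D6 system: proluciferin substrate converted by enzyme to luciferin, read by luminescence proportional to activity. Enzyme-substrate mix with compound 10 min at room temperature, then NADPH regeneration 1 h before detection reagent.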

[8] = biological target: Cytochrome P450 2C9 (Homo sapiens) (UniProt P11712); assay: Cytochrome P450 family 2 subfamily C member 9 (CYP2C9) small molecule antagonists: luciferase biochemical (cell-free) qHTS assay (AID 1645842; active means well fitted curve in the direction sought with a large enough effect in the repeat runs; an effect the other way counts as inactive or inconclusive; further: nearly all actives have a fitted effect of over 55% in size; further: potency means the concentration at half of the fitted maximal effect)
Method in brief: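 P450-Glo CYP2C9 system: proluciferin substrate with enzyme in mix containing 0.4% BSA, 10 min at room temperature, then NADPH regeneration solution added and incubated 1 h at 37C. Detection reagent stopped reaction; luminescence read after 20 min as RLU.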

[9] = Primary qHTS for inhibitors of nuclear receptor binding SET domain protein 2 (NSD2) in an isogenic RCH-ACV NSD2 p.E1099K mutant (9B) (AID 1645876); further: nearly all actives have a fitted effect of over 70% in size; further: potency means the concentration at half of the fitted maximal effect
[10] = Primary qHTS for inhibitors of nuclear receptor binding SET domain protein 2 (NSD2) in an RCH-ACV wild type WT cells (2C) (AID 1645877); further: nearly all actives have a fitted effect of over 70% in size; further: potency means the concentration at half of the fitted maximal effect
[11] = qHTS for inhibitors of adenylyl cyclases using a fission yeast platform: a pilot screen against the NCATS LOPAC library (AID 1347410)
Method in brief: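 Fission yeast qHTS: CHP2027 cells (AC9-GNAS-PDE4D2, fbp1-GFP), 5x10^6 cells/mL working density, EMM + His/Lys/Ura; LOPAC at up to 57 µM final; 18 h dark, 30C; GFP by laser cytometry. DPI positive control, DMSO vehicle.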

[12] = biological target: Single-stranded DNA cytosine deaminase (Homo sapiens) (UniProt Q9GZX7); assay: Validation qHTS assay for inhibitors of Activation Induced Cytidine Deaminase (AID): AID signal (AID 1347429)
Method in brief: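 Compounds (up to 114 uM final) are tested against AID plus UDG using DJC20/DJC23 FRET substrate. Reactions incubate 4 hr at room temperature, receive NaOH for 30 min, and are read at Ex 540/Em 590 nm.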

Papain (Carica papaya) = Papain (Carica papaya) (UniProt P00784); assay: Primary qHTS assay for inhibitors of the protease papain (AID 1645873);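 further: papain turnover of Z-FR-AMC read as the AMC fluorescence gain over 10 min; series mostly up to about 50 µM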
[13] = A High-Content qHTS Against Drug Library for the Identification of Small Molecules that Inhibit DYT1 Early Onset Primary Dystonia-Associated Cell Pathology (AID 1645839; calls by dose curve; further: potency means the concentration at half of the fitted maximal effect)
Method in brief: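 High-content imaging quantified EGFP-TorsinA mislocalization in HEK293-derived cells inducibly expressing DYT1 mutant torsinA, after 48 h exposure to compound given together with tetracycline induction. Cell count served as a toxicity channel alongside %pathology.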

[14] = biological target: N-terminal Xaa-Pro-Lys N-methyltransferase 1 (Homo sapiens) (UniProt Q9BV86); assay: Confirmatory qHTS for Inhibitors of N-terminal methyltransferase 1 (NTMT1): MTaseGlo Assay (AID 1645874);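 further: luminescence from SAH made as NTMT1 methylates SPKRIA peptide using SAM; series mostly up to about 100 µM; nearly all actives have a fitted effect of over 65% in size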
Method in brief: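 Inhibition was derived from luminescence after SAH-to-ATP conversion, scaled between no-enzyme and DMSO wells, then fitted by 4-parameter Hill. Conditions: 125 nM NTMT1, 100 uM SAM, 1 uM SPKRIA, 30 min RT.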

[15] = Counterscreen qHTS for small molecule stabilizers of the endoplasmic reticulum resident proteome: GLuc-NoTag assay (AID 1508627); further: potency means the concentration at half of the fitted maximal effect
Method in brief: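 Counterscreen line: SH-SY5Y-GLuc-NoTag cells, treated with compound 19 hr before a 4 hr, 100 nM thapsigargin calcium depletion. Secreted Gaussia luciferase in the medium was measured by luminescence after coelenterazine was added (0.07x final), with cells unlysed.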

[16] = Confirmatory qHTS for small molecule stabilizers of the endoplasmic reticulum resident proteome: Secreted ER Calcium Modulated Protein (SERCaMP) assay (AID 1508628); further: series mostly up to about 76 µM; nearly all actives have a fitted effect of over 40% in size
Method in brief: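 GLuc-SERCaMP-expressing SH-SY5Y cells, pretreated 16 h with compound, are challenged with thapsigargin to empty ER calcium stores; after 4 h, coelenterazine is added directly to the medium and luminescence is imaged.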

[17] = biological target: Calcium and integrin-binding protein 1 (Homo sapiens) (UniProt Q99828); assay: Confirmatory qHTS for Identification of Calcium Integrin Binding Protein 1 (CIB1) Competitor (AID 1508617); further: nearly all actives have a fitted effect of over 65% in size; further: potency means the concentration at half of the fitted maximal effect
Method in brief: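 FP competition: CIB1-GST (1 uM final) in 5 mM HEPES pH 7.4, 125 mM NaCl, 5 mM CaCl2, 0.01% Tween20 preincubated 15 min RT with compounds (up to 114 uM), then FITC-alphaIIb peptide (100 nM), 15 min RT; Ex 480/Em 540.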

[18] = biological target: Calcium and integrin-binding protein 1 (Homo sapiens) (UniProt Q99828); assay: Validation qHTS for Identification of Calcium Integrin Binding protein 1 (CIB1) Competitor (AID 1508618)
Method in brief: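 Fluorescence polarization with 1 uM CIB1-GST and 100 nM FITC-alphaIIb peptide in HEPES pH 7.4, NaCl, 5 mM CaCl2, Tween20. Compounds at up to 114 uM final, preincubated with protein 15 min; read after 15 min more at RT.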

Measured: Potency

Cytochrome P450 2C9 (Homo sapiens), sequence (P11712 whole entry, looked up): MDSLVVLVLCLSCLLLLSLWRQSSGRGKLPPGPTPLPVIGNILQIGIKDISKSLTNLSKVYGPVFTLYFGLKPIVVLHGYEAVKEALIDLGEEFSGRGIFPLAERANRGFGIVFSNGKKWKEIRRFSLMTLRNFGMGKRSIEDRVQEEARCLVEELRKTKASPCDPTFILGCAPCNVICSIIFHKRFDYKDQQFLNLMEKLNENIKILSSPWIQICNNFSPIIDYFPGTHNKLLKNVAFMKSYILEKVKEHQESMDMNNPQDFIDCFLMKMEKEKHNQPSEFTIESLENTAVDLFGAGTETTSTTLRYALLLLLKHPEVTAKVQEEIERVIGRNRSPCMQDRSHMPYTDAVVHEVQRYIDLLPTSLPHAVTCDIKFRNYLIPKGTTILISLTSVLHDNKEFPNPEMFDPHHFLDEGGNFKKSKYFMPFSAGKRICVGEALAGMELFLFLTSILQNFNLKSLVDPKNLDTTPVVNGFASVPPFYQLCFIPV
Calcium and integrin-binding protein 1 (Homo sapiens), sequence (Q99828 whole entry, looked up): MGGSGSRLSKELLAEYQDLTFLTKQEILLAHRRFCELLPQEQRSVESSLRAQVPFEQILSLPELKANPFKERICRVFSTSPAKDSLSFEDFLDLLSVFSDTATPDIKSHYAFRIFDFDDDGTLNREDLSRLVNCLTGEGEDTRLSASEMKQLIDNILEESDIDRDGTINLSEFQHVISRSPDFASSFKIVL
Cytochrome P450 2D6 (Homo sapiens), sequence (P10635 whole entry, looked up): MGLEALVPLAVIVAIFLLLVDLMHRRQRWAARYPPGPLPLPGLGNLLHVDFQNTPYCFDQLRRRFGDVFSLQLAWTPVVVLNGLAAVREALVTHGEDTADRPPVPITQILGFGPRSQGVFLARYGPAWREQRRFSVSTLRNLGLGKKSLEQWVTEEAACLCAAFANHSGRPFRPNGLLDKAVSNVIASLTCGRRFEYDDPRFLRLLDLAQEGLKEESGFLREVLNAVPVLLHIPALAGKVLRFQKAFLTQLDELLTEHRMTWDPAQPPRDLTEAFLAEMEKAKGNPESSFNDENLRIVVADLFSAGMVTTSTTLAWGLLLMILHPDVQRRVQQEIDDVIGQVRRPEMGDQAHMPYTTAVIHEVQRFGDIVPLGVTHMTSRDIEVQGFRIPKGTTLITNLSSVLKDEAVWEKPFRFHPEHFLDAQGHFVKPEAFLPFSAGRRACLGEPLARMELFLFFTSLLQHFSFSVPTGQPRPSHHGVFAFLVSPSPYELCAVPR
Protein phosphatase 1D (Homo sapiens), sequence (O15297 whole entry, looked up): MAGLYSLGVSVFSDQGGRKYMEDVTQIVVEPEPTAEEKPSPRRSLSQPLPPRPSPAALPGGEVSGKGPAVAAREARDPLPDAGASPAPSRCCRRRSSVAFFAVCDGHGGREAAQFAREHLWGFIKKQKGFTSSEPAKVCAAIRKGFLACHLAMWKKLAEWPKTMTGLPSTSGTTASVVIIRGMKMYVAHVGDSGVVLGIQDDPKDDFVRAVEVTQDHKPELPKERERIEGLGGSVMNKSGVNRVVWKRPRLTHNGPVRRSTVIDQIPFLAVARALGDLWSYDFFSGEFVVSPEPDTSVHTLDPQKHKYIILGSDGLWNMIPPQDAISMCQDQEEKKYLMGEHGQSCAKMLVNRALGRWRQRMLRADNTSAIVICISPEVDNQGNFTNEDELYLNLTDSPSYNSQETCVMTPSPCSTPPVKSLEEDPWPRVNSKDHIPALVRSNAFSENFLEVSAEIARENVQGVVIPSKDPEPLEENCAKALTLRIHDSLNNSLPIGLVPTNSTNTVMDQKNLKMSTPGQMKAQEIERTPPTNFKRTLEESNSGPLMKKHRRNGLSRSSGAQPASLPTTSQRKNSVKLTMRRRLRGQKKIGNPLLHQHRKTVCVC
N-terminal Xaa-Pro-Lys N-methyltransferase 1 (Homo sapiens), sequence (Q9BV86 whole entry, looked up): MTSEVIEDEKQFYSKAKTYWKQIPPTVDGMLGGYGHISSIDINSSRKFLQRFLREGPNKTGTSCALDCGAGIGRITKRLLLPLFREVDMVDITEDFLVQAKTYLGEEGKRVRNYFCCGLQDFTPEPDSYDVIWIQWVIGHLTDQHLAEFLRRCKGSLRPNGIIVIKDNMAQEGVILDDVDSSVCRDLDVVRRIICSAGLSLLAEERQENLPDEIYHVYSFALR
Single-stranded DNA cytosine deaminase (Homo sapiens), sequence (Q9GZX7 whole entry, looked up): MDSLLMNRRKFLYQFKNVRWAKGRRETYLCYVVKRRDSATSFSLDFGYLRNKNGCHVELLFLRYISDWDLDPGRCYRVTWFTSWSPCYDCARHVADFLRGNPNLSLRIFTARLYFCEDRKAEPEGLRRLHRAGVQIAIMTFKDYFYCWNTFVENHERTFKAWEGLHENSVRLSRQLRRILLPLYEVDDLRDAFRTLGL
Papain (Carica papaya), sequence (P00784 whole entry, looked up): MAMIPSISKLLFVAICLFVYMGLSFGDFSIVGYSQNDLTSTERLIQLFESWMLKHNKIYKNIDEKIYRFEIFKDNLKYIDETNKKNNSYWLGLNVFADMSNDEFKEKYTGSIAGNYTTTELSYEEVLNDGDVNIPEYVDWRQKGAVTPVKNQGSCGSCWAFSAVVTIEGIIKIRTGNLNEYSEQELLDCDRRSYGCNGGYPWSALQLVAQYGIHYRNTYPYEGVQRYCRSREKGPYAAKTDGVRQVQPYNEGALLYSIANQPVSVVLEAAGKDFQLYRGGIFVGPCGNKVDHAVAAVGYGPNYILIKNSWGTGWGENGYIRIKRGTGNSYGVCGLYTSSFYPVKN

CCc1nc(N)nc(N)c1-c1ccc(Cl)cc1
inactive: [1] | [2] | [3] | [4] | [5] | [6] | [8]
active: [7] 12.3 µM | [9] 2.37 µM and 2.95 µM | [10] 3.35 µM and 4.17 µM

CC(C)c1ccc2c(c1)c(SC(C)(C)C)c(CC(C)(C)C(=O)O)n2Cc1ccc(Cl)cc1
inactive: [11] | [12] | [6] | Papain (Carica papaya) | [9] | [10]

O=C(NCC1CCCCN1)c1cc(OCC(F)(F)F)ccc1OCC(F)(F)F (stereo unspecified)
inactive: [1] | [2] | [3] | [4] | [5] | [8] | [9] | [10]

CC(C)C[C@H](NC(=O)[C@H](Cc1ccccc1)NC(=O)c1cnccn1)B(O)O
active: [1] 41.5 nM | [9] 3.8 nM and 5.2 nM and 26.3 nM
inactive: [2] | [3] | [4] | [5] | [6] | [13] | [7] | [8]

S=c1nc[nH]c2nc[nH]c12
inactive: [1] | [2] | [3] | [4] | [5] | [6] | [7] | [14]
active: [8] 19.5 µM | [9] 944 nM and 2.63 µM | [10] 668 nM and 1.66 µM

CC(C)CC(=O)N[C@H](C(=O)N[C@H](C(=O)N[C@@H](CC(C)C)[C@@H](O)CC(=O)N[C@@H](C)C(=O)N[C@@H](CC(C)C)[C@@H](O)CC(=O)O)C(C)C)C(C)C (Isovaleryl-VV[Sta]A[Sta]-OH)
inactive: [1] | [2] | [3] | [4] | [5] | [6] | [7] | [8] | [9] | [10]

COCCCN1CCC(NC(=O)c2cc(Cl)c(N)c3c2OCC3)CC1
active: [7] 3.47 µM | [8] 2.45 µM
inactive: [1] | [2] | [3] | [4] | [5] | [6] | [9]

CC(S)C(=O)NCC(=O)O (stereo unspecified)
not listed: [11] | [12] | Papain (Carica papaya) | [14] | [15] | [16] | [17] | [18]
inactive: all other assays above

COC(=O)[C@H](Cc1ccccc1)NC(=O)[C@@H](N)CC(=O)O (H-Asp-Phe-OMe)
inactive: [1] | [2] | [3] | [4] | [5] | [6] | [7] | [8] | [9] | [10]

c1ccc2[nH]c(-c3cscn3)nc2c1
inactive and 13.2 µM (active): [10]
inactive: [1] | [2] | [3] | [4] | [5] | [6] | [8] | [9]

CCN(CC)CCOc1ccc(Cc2ccccc2)cc1
active: [7] 6.17 µM | [10] 29.9 µM
inactive: [1] | [2] | [3] | [4] | [5] | [6] | [8]

CCN(CC)CCOc1ccc(Nc2ncc3cc(-c4c(Cl)cccc4Cl)c(=O)n(C)c3n2)cc1
inactive: [11] | [5] | [6]
active: [9] 417 nM | [10] 0.468 µM

O=C(O)c1cccc(-c2noc(-c3ccccc3F)n2)c1
inactive: [1] | [2] | [3] | [4] | [15] | [16] | [14] | [9]
active: [7] 1.55 µM | [8] 1.55 µM

O=C(O)CCNC(=O)c1ccc(N=Nc2ccc(O)c(C(=O)O)c2)cc1
inactive: [1] | [2] | [3] | [4] | [6] | [13] | [7] | [8] | [9] | [10]

CC(C)Oc1ccc2c(=O)c(-c3ccccc3)coc2c1
active: [8] 13.8 µM and 21.9 µM
inactive: [1] | [2] | [3] | [4] | [6] | [13] | [7] | [9] | [10]

CCOc1cc(CC(=O)N[C@@H](CC(C)C)c2ccccc2N2CCCCC2)ccc1C(=O)O
inactive: [1] | [6] | [7] | [8] | [9] | [10]

CCCCC(CC)COC(=O)C(C#N)=C(c1ccccc1)c1ccccc1 (stereo unspecified)
21.1 µM (active) and inactive: [9]
inactive: [1] | [2] | [3] | [4] | [6] | [10]
active: [7] 1.23 µM and 3.38 µM | [8] 1.1 µM and 3.01 µM

CCCCCCCCCCCCCCCCCCCCCCO
inactive: [1] | [5] | [6] | [9]

COC(=O)C1=C(C)NC(C)=C(C(=O)OC(C)C)C1c1cccc2nonc12 (stereo unspecified)
inactive: [2] | [3] | [4] | [5] | [6]

Cn1c(NCCN(CCO)CCCc2ccc([N+](=O)[O-])cc2)cc(=O)n(C)c1=O
inactive: [1] | [2] | [3] | [4] | [6] | [8] | [9] | [10]

CCN(CC)C(=S)SSC(=S)N(CC)CC
14.1 µM (active) and inactive: [17]
active: [5] 44.7 µM | [15] 28.2 µM | [13] 10 µM | [8] 7.7 µM and 7.76 µM | [9] 351 nM and 2.66 µM and 2.63 µM | [10] 394 nM and 4.22 µM and 2.95 µM
not listed: [1] | [11] | [14]
inactive: all other assays above
